Measured values taken from ChEMBL document CHEMBL3433997, “St. Jude Leishmania screening dataset” (2016).

Columns and labels:
Assay type in all cases: functional
[1] = target: Solute carrier family 2, facilitated glucose transporter member 1 (Homo sapiens) (UniProt P11166); test: ST_JUDE_LEISH: Cytotoxicity at 2uM final concentration against transgenic Leishmania Mexicana promastigotes LmGLUT1 that are glucose transport deficient and complemented with the human glucose transporter GLUT1. Activity is measured by DNA content using SYBR green in vitro
[2] = target: Hexose transporter 1 (Plasmodium falciparum) (UniProt O97467); test: ST_JUDE_LEISH: Cytotoxicity at 2uM final concentration against transgenic Leishmania Mexicana promastigotes LmPfHT that are glucose transport deficient and complemented with the Plasmodium falciparum hexose transporter. Activity is measured by DNA content using SYBR green in vitro
[3] = target: Glucose transporter (Leishmania mexicana) (UniProt O61059); test: ST_JUDE_LEISH: Cytotoxicity at 2uM final concentration against transgenic Leishmania Mexicana promastigotes LmGT2 that are glucose transport deficient and complemented with the L. Mexicana glucose transporter 2. Activity is measured by DNA content using SYBR green in vitro

Chain of Solute carrier family 2, facilitated glucose transporter member 1 (Homo sapiens) (P11166 whole entry): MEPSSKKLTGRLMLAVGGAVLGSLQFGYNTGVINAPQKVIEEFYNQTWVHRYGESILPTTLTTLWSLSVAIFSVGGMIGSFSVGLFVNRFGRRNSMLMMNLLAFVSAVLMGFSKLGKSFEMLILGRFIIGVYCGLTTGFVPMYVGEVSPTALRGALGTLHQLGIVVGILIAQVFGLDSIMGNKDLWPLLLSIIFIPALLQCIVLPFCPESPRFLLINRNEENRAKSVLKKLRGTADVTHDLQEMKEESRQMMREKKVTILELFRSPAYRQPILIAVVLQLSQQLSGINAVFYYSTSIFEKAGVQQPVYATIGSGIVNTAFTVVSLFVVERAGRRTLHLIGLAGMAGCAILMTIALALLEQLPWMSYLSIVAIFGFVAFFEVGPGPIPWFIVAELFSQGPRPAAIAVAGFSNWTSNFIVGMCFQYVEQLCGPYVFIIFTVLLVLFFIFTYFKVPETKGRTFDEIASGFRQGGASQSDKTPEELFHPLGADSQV

## O=C(Nc1ccc2c(c1)CCC2)c1ccc(CN2CCCN(Cc3cccc(O)c3)CC2)cc1
[1]
  inhibition: 11.2%
[2]
  inhibition: 12.1%
[3]
  inhibition: 9.95%

## O=C(NCC1CCN(Cc2cccc(C(F)(F)F)c2)C1)c1cc(-c2cccc(C(F)(F)F)c2)cs1 (stereo not drawn)
[1]
  inhibition: 3.9%
[2]
  inhibition: 2.69%
[3]
  inhibition: 5.94%

## CN1CCC(N(Cc2ccc(-c3cnc(NCc4ccccc4)nc3)cc2)S(=O)(=O)c2ccccc2)CC1
[1]
  inhibition: 14%
[2]
  inhibition: 12.1%
[3]
  inhibition: 3.05%

## CS(=O)(=O)Cc1cccc(Nc2ncc(Cl)c(Nc3cccnc3C(N)=O)n2)c1
[1]
  inhibition: 11.5%
[2]
  inhibition: 12.6%
[3]
  inhibition: 15.6%

## O=C(/C=C/c1ccc(C(F)(F)F)cc1)NCCCCCN1CCCN(C(=O)Nc2ccc(Cl)c(C(F)(F)F)c2)CC1
[1]
  inhibition: -0.16%
[2]
  inhibition: 0.4%
[3]
  inhibition: 0.66%

## COc1ccccc1CCC(C)(C)NC(=O)CC(CCc1ccccc1)Nc1ccc(C#N)c2ccccc12 (stereo not drawn)
[1]
  inhibition: -0.97%
[2]
  inhibition: -0.79%
[3]
  inhibition: -3.34%

## CCCCCCN(CCCCCC)CC(O)c1c(OC)ccc2ccccc12 (stereo not drawn)
[1]
  inhibition: 3.35%
[2]
  inhibition: 5.37%
[3]
  inhibition: 5.56%

## Cc1cc(NCCc2ccccc2)nc(NC(=N)Nc2cccc([N+](=O)[O-])c2)n1
[1]
  inhibition: 11.1%
[2]
  inhibition: 10.5%
[3]
  inhibition: 5.24%

## CC(CN(C)C)C(=O)Nc1cccc(-c2cccc(-c3nc4ccccc4[nH]3)c2)c1 (stereo not drawn)
[1]
  inhibition: -0.1%
[2]
  inhibition: -0.62%
[3]
  inhibition: 3.87%

## N#Cc1cccc(CNC(=O)c2cccc(Nc3ccnc4ccc(F)cc34)c2)c1
[1]
  inhibition: -0.1%
[2]
  inhibition: 1.25%
[3]
  inhibition: 0.82%

## COc1ccc(CNCCc2cccs2)cc1-c1ccc(S(=O)(=O)NCCN2CCCC2)cc1
[1]
  inhibition: 5.85%
[2]
  inhibition: 5.79%
[3]
  inhibition: 2.85%

## Cc1cc(OCC2CCCO2)c2cc(NC(=O)C(=O)Nc3ccc4nc(C)cc(OCC5CCCO5)c4c3)ccc2n1 (stereo not drawn)
[1]
  inhibition: 3.87%
[2]
  inhibition: 3.62%
[3]
  inhibition: 3.37%

## O=C(NCCCCN1CCC(c2ccc3c(c2OCCN2CCCC2=O)CCCC3)CC1)c1ccc(-c2ccc(C(F)(F)F)cc2)cc1
[1]
  inhibition: -1.16%
[2]
  inhibition: 0.75%
[3]
  inhibition: -0.45%

## O=C(c1ccc([N+](=O)[O-])o1)N1CCC(Cc2ccc(C(F)(F)F)cc2)CC1
[1]
  inhibition: 9.05%
[2]
  inhibition: 22.5%
[3]
  inhibition: 0.45%

## Cc1c(O)cccc1Nc1ccnc2ccc(C(F)(F)F)cc12
[1]
  inhibition: -0.14%
[2]
  inhibition: 0.25%
[3]
  inhibition: -1.33%

## CNCCCNc1ccnc2cc(Cl)ccc12
[1]
  inhibition: 3.07%
[2]
  inhibition: 4.53%
[3]
  inhibition: 5.03%
